A selection: hits, their analogues and other compounds. The true share with any hit is near 9%.
BAZ2B block = blocks human BAZ2B; actives 4.4% (n = 360,000); AlphaScreen BAZ2B-H3K14Ac peptide displacement; Potency, µM (highest dose often 114 µM), for inactives: top-dose activity change, negative = inhibition, most hits filed as inhibitors; Q9UIF8; further: on the % scale 0 is the no-effect control and ±100 the full control effect; nearly all actives have a fitted effect of over 60% in size
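BAZ2B (50 nM) with biotin-H3(5-23)K14Ac peptide (50 nM) in PBS pH 7.4, 0.01% Tween-20, preformed 30 min, then compound 30 min at room temperature; top concentration 110uM. AlphaScreen streptavidin donor/nickel chelate acceptor beads (10 ug/mL final), 20 min dark, signal read.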
ALOX12 inh = blocks human arachidonate 12S-lipoxygenase | P18054 | purified 12hLO, xylenol orange hydroperoxide absorbance | Potency, µM (titrated, usually from 108 µM), without a hit: at the highest dose activity change, negative = inhibition, hits mostly inhibitors | AID 1671190 | actives 1.1% (n = 580,000); further: on the % scale 0 is the no-effect control and ±100 the full control effect
Target sequence (P18054 whole entry, looked up): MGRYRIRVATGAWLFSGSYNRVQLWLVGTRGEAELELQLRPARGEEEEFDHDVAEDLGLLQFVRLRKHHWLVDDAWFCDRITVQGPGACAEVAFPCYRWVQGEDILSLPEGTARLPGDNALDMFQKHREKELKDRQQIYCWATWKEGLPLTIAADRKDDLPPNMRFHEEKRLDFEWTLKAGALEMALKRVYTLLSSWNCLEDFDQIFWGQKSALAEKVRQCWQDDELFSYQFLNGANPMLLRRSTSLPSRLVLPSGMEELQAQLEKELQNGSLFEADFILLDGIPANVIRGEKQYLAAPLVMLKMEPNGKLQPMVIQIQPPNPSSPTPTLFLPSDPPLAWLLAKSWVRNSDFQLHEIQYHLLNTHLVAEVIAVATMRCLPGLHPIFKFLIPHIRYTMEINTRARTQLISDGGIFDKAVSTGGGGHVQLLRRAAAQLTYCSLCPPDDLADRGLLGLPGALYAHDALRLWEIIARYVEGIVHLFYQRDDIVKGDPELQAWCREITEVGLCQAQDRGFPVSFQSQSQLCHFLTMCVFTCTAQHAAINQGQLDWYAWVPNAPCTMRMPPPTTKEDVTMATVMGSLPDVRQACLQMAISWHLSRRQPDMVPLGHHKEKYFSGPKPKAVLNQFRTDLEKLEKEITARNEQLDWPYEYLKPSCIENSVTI
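Purified human 12hLO (150 nM final) in 25 mM Hepes, 0.01% Triton X-100, pH 7.0 was preincubated 15 min at room temperature with compound. Then 40 uM arachidonic acid was added, 30 min. Hydroperoxide was read by Fe-XO absorbance ratio 573/405 nm.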
PLK1 PBD block = PLK1 (human) polo-box domain binding inhibition. P53350. Plk1 PBD binding of FITC phosphopeptide, fluorescence polarization. Potency, µM, inactives show max response, negative = inhibition, hits mostly inhibitors. actives 2.8% (n = 360,000); further: series mostly up to about 57 µM; on the % scale 0 is the no-effect control and ±100 the full control effect; nearly all actives have a fitted effect of over 65% in size
G9a inh = G9a (human) methyltransferase inhibition | G9a H3K9 monomethylation, AlphaScreen, 2 h | Potency, µM (top dose mostly 102 µM), inactives show at the highest dose activity, negative = inhibition, usual class: inhibitors | actives 8.8% (n = 350,000) | AID 504332; further: on the % scale 0 is the no-effect control and ±100 the full control effect; nearly all actives have a fitted effect of over 75% in size
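Compounds were preincubated with 20 nM G9a for 15 min, after which biotinylated H3K9 peptide (500 nM) and SAM (20 uM) started a 2 h room-temperature reaction. Monomethylated product was quantified by antibody-based AlphaScreen chemiluminescence.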
JMJD2A Tudor = JMJD2A Tudor domain (human) inhibition; O75164; AlphaScreen JMJD2A-Tudor / H3K4me3 peptide binding; Potency, µM (series often up to 114 µM), for the others: at the highest dose activity change, negative = inhibition, hits mostly inhibitors; actives 4.4% (n = 390,000); further: on the % scale 0 is the no-effect control and ±100 the full control effect; nearly all actives have a fitted effect of over 50% in size
HP1b chromo inh = blocks HP1-beta chromodomain binding to methylated histone tails. AlphaScreen HP1-beta / biotin-H3K9me3 peptide binding. Potency, µM (highest dose often 114 µM), for the others: at the highest dose activity change, negative = inhibition, actives largely listed as inhibitors. actives 0.56% (n = 390,000). P83916; further: nearly all actives have a fitted effect of over 70% in size
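AlphaScreen: HP1-beta (50 nM) preformed 30 min with biotin-H3(1-18)K9me3 peptide (50 nM) in PBS pH 7.4, 0.01% Tween-20. Compound added for 30 min at RT, then streptavidin donor/nickel chelate acceptor beads (10 ug/mL) for 30 min.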
* hit, by the source's call; u = inconclusive; x = no result shown; [ ] = remark or other dose. The call rests on the fitted dose curve; in most records, active means well fitted curve in the direction sought with a large enough effect; inconclusive means small, poorly fitted or top-dose-only effect, or another doubt; inactive means no such curve, though single readings can be large; an effect the other way counts as inactive or inconclusive. Potency means the concentration at half of the fitted maximal effect.

SMILES	BAZ2B block	ALOX12 inh	PLK1 PBD block	G9a inh	JMJD2A Tudor	HP1b chromo inh
CCOC(=O)C1CCN(C2=NC(=O)/C(=C/c3ccc(Cl)cc3)S2)CC1	u	u	-10%	0%	-12%	23%
Cc1ccc(C)c(NC(=O)c2cc(C3CC3)nc3ccccc23)c1	x	-25%	x	x	x	x
CCOc1ccc(C(=O)NCCn2cc(SCC(=O)Nc3cc(C)on3)c3ccccc32)cc1	79µM*	0%	-14%	-7%[59 µM]	-19%	19%
CCOc1cc(N2CCOCC2)c(OCC)cc1NC(=O)c1ccc2ncsc2c1	-38%	u	-15%	4%[12.7 µM]	-27%	13%
CCOC(=O)c1sc(NC(=O)C(CC)OC(=O)C(CC(C)C)NC(=O)c2ccccc2)nc1C (stereo unspecified)	3%	u	-14%	-4%[59 µM]	-2%[11.4 µM]	21%
C=CCOC(=O)C1=C(C)NC(C)=C(C(=O)OCC=C)C1c1ccc(C)o1	-6%	u	2%	-6%[59 µM]	u	12%
CC(=O)c1ccc(S(=O)(=O)Oc2ccc3ccc(=O)oc3c2)cc1	x	-10%	x	x	x	x
CS/C(=N\S(=O)(=O)c1cccs1)Nc1ccc(F)cc1	-5%	-16%	-23%	u	-3%[57.1 µM]	29%
CC(C)NC(=O)C[C@@H]1O[C@H](CNC(=O)C2CC2)[C@@H](O)[C@H]1O	x	56µM*	x	x	x	x
CCN(CC)c1ccc(/C=N/n2c(-c3ccccc3Br)n[nH]c2=S)cc1	u	u	-29%	2.8µM*	u	u
COc1cc(/C=N\Nc2nc3ccccc3[nH]2)cc(OC)c1OC	u	0%	-8%	x	-9%[57.1 µM]	14%
CCOC(=O)c1[nH]cnc1N=Nc1c(O)ccc2ccccc12	11µM*	11%	-14%	50µM*	79µM*	-31%
Cc1nc2cc(C(=O)O)ccc2s1	2%	0%	-10%	-12%[59 µM]	-13%	47%
CCOC(=O)c1c(NC(=S)Nc2ccc(OCC)cc2)sc2c1CCN(C)C2	u	u	u	50µM*	-17%	-10%
CC1(Cc2cccc(F)c2)C(=O)Nc2ccc(OC(F)(F)F)cc21 (stereo unspecified)	x	u	2%	x	x	x
CSc1cccc(NC(=O)c2c(Cl)cnn2C)c1	9%	-2%	-14%	-21%[59 µM]	-16%	9%
CCc1ccc(CN(C)CC(=O)Nc2ccccc2[N+](=O)[O-])cc1	u	-17%	6%	79µM*	u	-24%
Nc1ncnc(Nc2ccc(S(N)(=O)=O)cc2)n1	0%	4%	4%	-3%	-1%	9%
O=C(Nc1nc2ccc(Oc3ccccc3)cc2s1)c1cc([N+](=O)[O-])ccc1N1CCOCC1	u	0%	-20%	16µM*	-32%	-1%
CCc1ccc(OC2=NS(=O)(=O)c3ccccc32)cc1	u	-14%	12µM*	u	-12%	21%
COc1ccccc1-c1nc(C#N)c(NCc2ccc(F)cc2)o1	50µM*	0%	-2%	u	-34%	u
O=C1COc2ccc(C(=O)CSc3nnc(Cc4cccs4)n3-c3ccccc3)cc2N1	2%	3%	u	79µM*	3%[57.1 µM]	18%
Cc1cc(NS(=O)(=O)c2ccc(NC(=O)NC(C)(C(F)(F)F)C(F)(F)F)cc2)no1	-7%	5%	-9%	-29%[59 µM]	-15%	7%
CCN(CC)c1ccc(/C=N/N=C(c2ccccc2)c2ccccc2)c(O)c1	u	-17%	-6%	u	u	-19%
COc1cc(CNC(C)(C)CO)cc(Br)c1OCc1ccc(Cl)cc1	-1%	-28%	-5%	10%	-14%	20%
O=C(c1coc(COc2cccc(F)c2)n1)N1CCCCC1c1nccs1 (stereo unspecified)	x	13%	x	x	x	x
O=c1[nH]c2ccc(NC(=S)Nc3ccccc3)cc2[nH]1	14%	u	u	45µM*	-9%[57.1 µM]	-14%
CC(=O)Nc1ccc(SCC(=O)NC(=O)c2ccc(S(=O)(=O)N(C)C)cc2)cc1	x	u	11µM*	x	-16%	36%

Source: PubChem BioAssay
